Laboratory results from PubChem BioAssay (NCI).
This is part of a sample that, as a whole, favours compounds with a hit. Of some 83,000 tested, about 20% had one in any assay.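 How to read the values: 0–100, growth inhibition (40 = 60% inhibited); 0, no net growth; -100 to 0, cell death (-40 = 40% of starting cells died; -100 = all dead).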 Active and inactive are the calls of the source. How the source made its calls: active means growth percent below 10; inactive means the rest.

How the values were obtained:
Assay in all cases: NCI-60 one-dose screen, 48 h (100 = growth as untreated, 0 = no growth, -100 = all killed)
Details in all cases: 10 µM
SK-MEL-2 melanoma = system: SK-MEL-2 melanoma
EKVX NSCLC = system: EKVX NSCLC
SN12C renal = system: SN12C renal
UO-31 renal = system: UO-31 renal
TK-10 renal = system: TK-10 renal
ACHN renal = system: ACHN renal
CAKI-1 renal = system: CAKI-1 renal
A498 renal = system: A498 renal
MOLT-4 leukemia = system: MOLT-4 leukemia
SR leukemia = system: SR leukemia
RPMI-8226 leukemia = system: RPMI-8226 leukemia
OVCAR-8 ovarian = system: OVCAR-8 ovarian
OVCAR-5 ovarian = system: OVCAR-5 ovarian
OVCAR-4 ovarian = system: OVCAR-4 ovarian
SK-OV-3 ovarian = system: SK-OV-3 ovarian
IGROV1 ovarian = system: IGROV1 ovarian
OVCAR-3 ovarian = system: OVCAR-3 ovarian
HS 578T breast = system: HS 578T breast
NCI/ADR-RES ovarian = system: NCI/ADR-RES ovarian
CCRF-CEM leukemia = system: CCRF-CEM leukemia

Measured: growth

Oc1[nH]c2ccccc2c1/C=c1/cc2c(c(-c3ccc(C(F)(F)F)cc3)n1)=Nc1ccccc1-2
inactive: SK-MEL-2 melanoma 55.3% | EKVX NSCLC 52.1% | SN12C renal 79.1% | UO-31 renal 56.1% | TK-10 renal 56.9% | ACHN renal 32% | CAKI-1 renal 48.4% | A498 renal 62.6% | MOLT-4 leukemia 29.6% | RPMI-8226 leukemia 12% | OVCAR-8 ovarian 63.5% | OVCAR-5 ovarian 70.5% | OVCAR-4 ovarian 50.5% | SK-OV-3 ovarian 79% | IGROV1 ovarian 71.2% | OVCAR-3 ovarian 20.2% | HS 578T breast 74.8% | NCI/ADR-RES ovarian 31.7%
active: SR leukemia 4.59%

COc1ccc(/C=C(\c2cc(OC)c(OC)c(OC)c2)c2nnc(-c3cccs3)o2)cc1
inactive: SK-MEL-2 melanoma 81.9% | EKVX NSCLC 78.6% | SN12C renal 84.6% | UO-31 renal 89.3% | TK-10 renal 75.5% | ACHN renal 75.3% | CAKI-1 renal 66.3% | A498 renal 71.4% | MOLT-4 leukemia 87.6% | SR leukemia 78.3% | RPMI-8226 leukemia 83.9% | OVCAR-8 ovarian 47.6% | OVCAR-5 ovarian 99.4% | OVCAR-4 ovarian 26.6% | SK-OV-3 ovarian 62.7% | IGROV1 ovarian 71.7% | OVCAR-3 ovarian 82.6% | HS 578T breast 43.6% | NCI/ADR-RES ovarian 66.4%

Cn1c(=O)c2[nH]c(C(O)c3ccc(Cl)cc3)nc2n(C)c1=O (stereo unspecified)
inactive: SK-MEL-2 melanoma 96.4% | EKVX NSCLC 98.7% | SN12C renal 89.8% | UO-31 renal 82.3% | TK-10 renal 108% | ACHN renal 103% | CAKI-1 renal 105% | A498 renal 95.1% | CCRF-CEM leukemia 99.3% | MOLT-4 leukemia 103% | SR leukemia 104% | RPMI-8226 leukemia 90.6% | OVCAR-8 ovarian 97.8% | OVCAR-5 ovarian 99.6% | SK-OV-3 ovarian 101% | IGROV1 ovarian 111% | OVCAR-3 ovarian 109% | HS 578T breast 87.9% | NCI/ADR-RES ovarian 97.9%

O=C(NNC(=O)c1ccncc1)Nc1ccc([N+](=O)[O-])cc1
inactive: SK-MEL-2 melanoma 95.8% | EKVX NSCLC 91.6% | SN12C renal 114% | UO-31 renal 89.6% | TK-10 renal 106% | ACHN renal 101% | CAKI-1 renal 96.5% | A498 renal 115% | CCRF-CEM leukemia 107% | MOLT-4 leukemia 81.2% | SR leukemia 91.9% | RPMI-8226 leukemia 102% | OVCAR-8 ovarian 105% | OVCAR-4 ovarian 108% | SK-OV-3 ovarian 104% | IGROV1 ovarian 120% | OVCAR-3 ovarian 103% | HS 578T breast 107% | NCI/ADR-RES ovarian 96.4%

COc1ccc(NC(=O)CCn2cnc3c(cc(-c4ccccc4)n3-c3ccccc3)c2=O)cc1
inactive: SK-MEL-2 melanoma 104% | EKVX NSCLC 85.8% | SN12C renal 85.1% | UO-31 renal 88.8% | TK-10 renal 105% | ACHN renal 82% | CAKI-1 renal 78.3% | A498 renal 108% | CCRF-CEM leukemia 93.3% | MOLT-4 leukemia 104% | SR leukemia 95.7% | RPMI-8226 leukemia 93.4% | OVCAR-5 ovarian 94.7% | OVCAR-4 ovarian 72.1% | SK-OV-3 ovarian 58.1% | IGROV1 ovarian 78.9% | OVCAR-3 ovarian 98% | HS 578T breast 46% | NCI/ADR-RES ovarian 63%

CC(C)CCN(CCCNc1c2c(nc3cc(Cl)ccc13)CCCC2)CCC(C)C
active: SR leukemia 7.94%
inactive: SK-MEL-2 melanoma 103% | EKVX NSCLC 54.4% | SN12C renal 71.6% | UO-31 renal 27.2% | TK-10 renal 78.1% | ACHN renal 92.4% | CAKI-1 renal 56.5% | A498 renal 59% | CCRF-CEM leukemia 61.6% | MOLT-4 leukemia 47% | RPMI-8226 leukemia 39.5% | OVCAR-8 ovarian 79.4% | OVCAR-4 ovarian 50.8% | SK-OV-3 ovarian 93.2% | IGROV1 ovarian 50.2% | OVCAR-3 ovarian 81.6% | HS 578T breast 76.1% | NCI/ADR-RES ovarian 74.3%

O=C1c2cc(Cl)ccc2-c2c(O)cc(Cl)cc21
inactive: SK-MEL-2 melanoma 62.3% | EKVX NSCLC 72.1% | SN12C renal 72.2% | UO-31 renal 49.6% | TK-10 renal 114% | ACHN renal 66% | CAKI-1 renal 90.7% | A498 renal 109% | MOLT-4 leukemia 47.3% | SR leukemia 39.3% | RPMI-8226 leukemia 46.6% | OVCAR-8 ovarian 58.4% | OVCAR-5 ovarian 101% | OVCAR-4 ovarian 66.4% | SK-OV-3 ovarian 94.8% | IGROV1 ovarian 74.4% | OVCAR-3 ovarian 80% | HS 578T breast 81.5%
active: NCI/ADR-RES ovarian 3.18%

COc1cc(Cn2c(-c3ccccc3)c(Cl)c3c2-c2oncc2CC3)cc(OC)c1
inactive: SK-MEL-2 melanoma 75.3% | EKVX NSCLC 90.6% | SN12C renal 92% | TK-10 renal 104% | ACHN renal 69.2% | CAKI-1 renal 47.3% | A498 renal 26.5% | RPMI-8226 leukemia 58.9% | OVCAR-8 ovarian 92.8% | OVCAR-5 ovarian 96.7% | OVCAR-4 ovarian 76.8% | SK-OV-3 ovarian 97.2% | IGROV1 ovarian 16.2% | OVCAR-3 ovarian 45.9% | HS 578T breast 52.8% | NCI/ADR-RES ovarian 47.6%
active: UO-31 renal -7.99% | MOLT-4 leukemia 5.45% | SR leukemia 0.637%

O=C(/C=C/c1nnc2n(Cc3ccccc3)c(=O)c3c4c(sc3n12)CCCC4)c1ccccc1
active: MOLT-4 leukemia -3.6% | SR leukemia -5.47% | RPMI-8226 leukemia 1.69%
inactive: SK-MEL-2 melanoma 107% | EKVX NSCLC 92.4% | SN12C renal 96.7% | UO-31 renal 80% | TK-10 renal 136% | ACHN renal 125% | CAKI-1 renal 44.6% | A498 renal 112% | OVCAR-8 ovarian 19.3% | OVCAR-5 ovarian 115% | OVCAR-4 ovarian 112% | SK-OV-3 ovarian 108% | OVCAR-3 ovarian 68.4% | HS 578T breast 110% | NCI/ADR-RES ovarian 85.8%

C=CCn1ccc(=O)nc1SC
inactive: SK-MEL-2 melanoma 107% | EKVX NSCLC 104% | SN12C renal 104% | UO-31 renal 89% | TK-10 renal 101% | ACHN renal 108% | CAKI-1 renal 106% | A498 renal 104% | CCRF-CEM leukemia 104% | MOLT-4 leukemia 100% | SR leukemia 112% | RPMI-8226 leukemia 108% | OVCAR-8 ovarian 100% | OVCAR-5 ovarian 109% | OVCAR-4 ovarian 106% | SK-OV-3 ovarian 105% | OVCAR-3 ovarian 113% | HS 578T breast 106% | NCI/ADR-RES ovarian 104%

O=[N+]([O-])c1ccc(S(=O)(=O)OCCCCOS(=O)(=O)c2ccc([N+](=O)[O-])cc2)cc1
inactive: SK-MEL-2 melanoma 115% | EKVX NSCLC 95.8% | SN12C renal 97% | UO-31 renal 90.1% | TK-10 renal 113% | ACHN renal 110% | CAKI-1 renal 97.9% | A498 renal 104% | MOLT-4 leukemia 94.7% | SR leukemia 100% | RPMI-8226 leukemia 106% | OVCAR-8 ovarian 108% | OVCAR-5 ovarian 103% | OVCAR-4 ovarian 108% | SK-OV-3 ovarian 115% | IGROV1 ovarian 115% | OVCAR-3 ovarian 105% | HS 578T breast 105% | NCI/ADR-RES ovarian 98.9%

CC1(C)CCc2cc(-c3ccn(S(=O)(=O)c4ccc(Cl)cc4)n3)ccc2O1
inactive: SK-MEL-2 melanoma 92.2% | EKVX NSCLC 54.5% | SN12C renal 72.8% | UO-31 renal 75.6% | TK-10 renal 77% | ACHN renal 89.4% | CAKI-1 renal 64.3% | A498 renal 70.8% | CCRF-CEM leukemia 64.2% | MOLT-4 leukemia 65.4% | SR leukemia 45.5% | RPMI-8226 leukemia 52.1% | OVCAR-8 ovarian 86.6% | OVCAR-5 ovarian 101% | SK-OV-3 ovarian 91.3% | OVCAR-3 ovarian 84% | HS 578T breast 99.5% | NCI/ADR-RES ovarian 69.3%

Cc1cn(C(=O)/C(Cl)=C(/Cl)C(=O)O)c2ccccc12
inactive: SK-MEL-2 melanoma 105% | EKVX NSCLC 81.7% | SN12C renal 97.6% | UO-31 renal 59.1% | TK-10 renal 127% | ACHN renal 97.8% | CAKI-1 renal 97.9% | A498 renal 124% | MOLT-4 leukemia 103% | SR leukemia 101% | RPMI-8226 leukemia 82.4% | OVCAR-8 ovarian 110% | OVCAR-5 ovarian 103% | OVCAR-4 ovarian 101% | SK-OV-3 ovarian 95.8% | IGROV1 ovarian 66.1% | OVCAR-3 ovarian 104% | HS 578T breast 97.8% | NCI/ADR-RES ovarian 104%

Cn1c(N)c(N=Cc2ccccc2)c(=O)n(C)c1=O
inactive: SK-MEL-2 melanoma 97.1% | EKVX NSCLC 100% | SN12C renal 104% | UO-31 renal 81.5% | TK-10 renal 117% | ACHN renal 104% | CAKI-1 renal 98% | A498 renal 116% | CCRF-CEM leukemia 112% | MOLT-4 leukemia 99.4% | SR leukemia 96.2% | RPMI-8226 leukemia 108% | OVCAR-5 ovarian 133% | OVCAR-4 ovarian 111% | SK-OV-3 ovarian 96.4% | IGROV1 ovarian 106% | OVCAR-3 ovarian 120% | HS 578T breast 100% | NCI/ADR-RES ovarian 110%

COc1cc(-c2nc(-c3nnc(-c4cccnc4)o3)c3ccccn23)cc(OC)c1OC
inactive: SK-MEL-2 melanoma 111% | EKVX NSCLC 106% | SN12C renal 99.6% | UO-31 renal 74.9% | TK-10 renal 109% | ACHN renal 99% | CAKI-1 renal 104% | A498 renal 83% | MOLT-4 leukemia 93.7% | SR leukemia 104% | RPMI-8226 leukemia 60.9% | OVCAR-8 ovarian 73.8% | OVCAR-5 ovarian 110% | OVCAR-4 ovarian 123% | SK-OV-3 ovarian 108% | IGROV1 ovarian 103% | OVCAR-3 ovarian 129% | HS 578T breast 103% | NCI/ADR-RES ovarian 82.2%

COc1ccccc1CNCCCN1C(=O)c2ccc3c4c(ccc(c24)C1=O)C(=O)N(CCCNCCNCCCN)C3=O
active: SN12C renal 1.16% | MOLT-4 leukemia 1.36% | OVCAR-4 ovarian -94.8% | OVCAR-3 ovarian -14%
inactive: SK-MEL-2 melanoma 24.9% | EKVX NSCLC 37.9% | UO-31 renal 77.3% | TK-10 renal 60.6% | ACHN renal 51.5% | CAKI-1 renal 87.8% | A498 renal 60.9% | SR leukemia 13.6% | RPMI-8226 leukemia 60.8% | OVCAR-8 ovarian 12.4% | OVCAR-5 ovarian 65.9% | SK-OV-3 ovarian 52.8% | IGROV1 ovarian 13.4% | HS 578T breast 54.6% | NCI/ADR-RES ovarian 96.7%

Cc1ccc2nc3[nH]c(=O)[nH]c(=O)c3c(N)c2c1
inactive: SK-MEL-2 melanoma 98% | EKVX NSCLC 59.9% | SN12C renal 72.6% | UO-31 renal 54.9% | TK-10 renal 78.2% | ACHN renal 60.2% | CAKI-1 renal 58% | A498 renal 115% | CCRF-CEM leukemia 77.7% | MOLT-4 leukemia 86.6% | SR leukemia 95.6% | RPMI-8226 leukemia 89.8% | OVCAR-5 ovarian 92.9% | OVCAR-4 ovarian 81.7% | SK-OV-3 ovarian 86% | IGROV1 ovarian 75.1% | OVCAR-3 ovarian 101% | HS 578T breast 79.2% | NCI/ADR-RES ovarian 97.8%
